Compound activity deposited in PubChem BioAssay by National Center for Advancing Translational Sciences (NCATS).
This is a sample that favours compounds with a hit; in the whole collection about 9% have one here.
G9a inh – blocks human histone lysine methyltransferase G9a; Q96KQ7; G9a H3K9 monomethylation, AlphaScreen, 2 h; Potency, µM (titrated, usually from 102 µM), without a hit: at the highest dose activity, negative = inhibition, hits mostly inhibitors; actives 8.8% (n = 350,000); note: % is set by controls: 0 for no effect and ±100 for the full control effect; nearly all actives have a fitted effect of over 75% in size
Target sequence (Q96KQ7 913-1193 limits assumed): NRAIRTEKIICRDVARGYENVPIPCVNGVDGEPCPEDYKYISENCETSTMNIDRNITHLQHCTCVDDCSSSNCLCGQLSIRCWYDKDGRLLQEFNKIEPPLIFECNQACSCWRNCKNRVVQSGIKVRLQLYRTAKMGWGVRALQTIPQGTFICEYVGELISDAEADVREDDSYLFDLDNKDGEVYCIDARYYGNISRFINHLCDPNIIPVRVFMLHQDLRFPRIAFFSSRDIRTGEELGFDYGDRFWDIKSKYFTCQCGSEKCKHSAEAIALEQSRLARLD
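Methyltransferase reactions run at room temperature for 2 h (20 nM enzyme, 500 nM biotin-H3K9 peptide, 20 uM SAM) after a 15 min compound preincubation; product detected by AlphaScreen beads and anti-H3K9me1 antibody.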
ALOX12 inh – blocks human arachidonate 12S-lipoxygenase | actives 1.1% (n = 580,000) | Potency, µM (top dose mostly 108 µM), inactives show at the top dose activity change, negative = inhibition, usual class: inhibitors | purified 12hLO, xylenol orange hydroperoxide absorbance | AID 1671190 | P18054; note: % is set by controls: 0 for no effect and ±100 for the full control effect
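Hydroperoxide product was detected by ferrous iron/xylenol orange as the 573 to 405 nm absorbance ratio. Arachidonic acid at 40 uM (final) was turned over for 30 min at room temperature by 150 nM human 12hLO, pH 7.0 Hepes buffer, after 15 min compound preincubation.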
PLK1 PBD block – PLK1 (human) polo-box domain binding inhibition; P53350; Plk1 PBD binding of FITC phosphopeptide, fluorescence polarization; Potency, µM, for inactives: max response, negative = inhibition, actives largely listed as inhibitors; actives 2.8% (n = 360,000); AID 720504; note: series mostly up to about 57 µM; % is set by controls: 0 for no effect and ±100 for the full control effect; nearly all actives have a fitted effect of over 65% in size
JMJD2A Tudor inh – blocks the human JMJD2A Tudor domain; O75164; Potency, µM (series often up to 114 µM), for inactives: top-dose activity change, negative = inhibition, actives largely listed as inhibitors; actives 4.4% (n = 390,000); AlphaScreen JMJD2A-Tudor / H3K4me3 peptide binding; note: % is set by controls: 0 for no effect and ±100 for the full control effect; nearly all actives have a fitted effect of over 50% in size
BAZ2B inh – inhibitors of human BAZ2B bromodomain; AlphaScreen BAZ2B-H3K14Ac peptide displacement; Potency, µM (doses to about 114 µM), without a hit: at the highest dose activity change, negative = inhibition, hits mostly inhibitors; actives 4.4% (n = 360,000); AID 504333; note: % is set by controls: 0 for no effect and ±100 for the full control effect; nearly all actives have a fitted effect of over 60% in size
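In this displacement format the biotinylated H3(5-23) peptide acetylated at Lys14 serves as ligand at 50 nM, with BAZ2B at 50 nM in PBS pH 7.4 containing 0.01% Tween-20. Donor and acceptor beads are 10 ug/mL final.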
HP1b chromo inh – blocks HP1-beta chromodomain binding to methylated histone tails. P83916. AlphaScreen HP1-beta / biotin-H3K9me3 peptide binding. Potency, µM (doses to about 114 µM), for the others: at the top dose activity change, negative = inhibition, most hits filed as inhibitors. actives 0.56% (n = 390,000). AID 540317; note: nearly all actives have a fitted effect of over 70% in size
Target sequence (P83916 whole entry, looked up): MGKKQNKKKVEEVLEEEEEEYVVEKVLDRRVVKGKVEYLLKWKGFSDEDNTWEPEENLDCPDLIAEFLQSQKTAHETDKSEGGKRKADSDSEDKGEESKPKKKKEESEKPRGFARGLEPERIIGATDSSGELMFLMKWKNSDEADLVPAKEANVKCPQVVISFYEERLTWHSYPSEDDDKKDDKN
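AlphaScreen: HP1-beta (50 nM) preformed 30 min with biotin-H3(1-18)K9me3 peptide (50 nM) in PBS pH 7.4, 0.01% Tween-20. Compound added for 30 min at RT, then streptavidin donor/nickel chelate acceptor beads (10 ug/mL) for 30 min.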
The depositor's hits bear a star; ? = inconclusive; . = not tested or not shown; [ ] = dose if it differs, or a comment. Calls come from the whole dose curve; as a rule, active = well fitted curve in the direction sought with a large enough effect; inconclusive = small, poorly fitted or top-dose-only effect, or another doubt; inactive = no such curve, though single readings can be large; an effect the other way counts as inactive or inconclusive. Potency is the fitted concentration of half-maximal effect.

SMILES	G9a inh	ALOX12 inh	PLK1 PBD block	JMJD2A Tudor inh	BAZ2B inh	HP1b chromo inh
COc1ccc(C2C(C(=O)/C=C/c3ccco3)=C(O)C(=O)N2CCN2CCOCC2)cc1 (stereo not given)	?	-28%	-19%	-34%	79µM*	17%
Cc1ccc(-n2ncc(C(=O)Nc3cc(Cl)ccc3C)c2C2CCNCC2)cc1C	-40%	-17%	7%	2%	-28%	36%
CCCOc1ccc(NC(=O)Cc2ccc(S(=O)(=O)N3CCOCC3)s2)cc1OCCC	79µM*	-23%	-10%	?	-39%	-22%
CCn1c(SCC(=O)Nc2ccc3c(c2)OCO3)nnc1C1CC1	6%	-11%	-8%	-12%	7%	-20%
CCN1CCN(c2cc(C)c3cc(NC(=O)c4cccc(C(F)(F)F)c4)ccc3n2)CC1	-5%[59 µM]	-16%	.	-11%	-2%	25%
CCOc1ccc(CNC(=O)CN2C(=O)C(c3ccccc3)Oc3cccnc32)cc1 (stereo not given)	29%	-2%	-2%	-24%	71µM*	30%
COc1cc2c(cc1OC)CN(c1nc(-c3cccnc3)nc3ccccc13)CC2	50µM*	417%	4%	?	40µM*	-19%
O=C1CCN(Cc2ccccc2)CCN1CCOc1ccccc1	-4%	-2%	1%	-10%	-25%	28%
O=C(Nc1nccs1)c1nc[nH]c1C(=O)N1CCN(c2ccccc2)CC1	.	17%	0%	32µM*	.	74%
Cc1cccc([S+](=O)([O-])N2CCC3(CC2)OCCN(C)C3=O)c1	.	4%[176 µM]	.	.	.	.
CC(C)c1ccc(NC2CCCN(C(=O)c3ccc(N4CCOCC4)cc3)C2)cc1 (stereo not given)	-25%	0%	-5%	?	?	-6%
Cc1cc(C(=O)c2ccccc2)c(NC(=O)CN2CCOCC2)s1	10%[59 µM]	-1%	0%	-10%	-17%	64%
COc1ccc(N2C(=O)[C@@H]3[C@H](C2=O)[C@H](C(C)=O)N2c4ccccc4C=C[C@@H]32)cc1	8.9µM*	?	-7%	-7%	?	-4%
Cc1ccc(CNC(=O)N2CCC(OC3CCN(S(C)(=O)=O)CC3)CC2)cc1	.	-3%	.	.	.	.
O=C(Nc1cccc(/C=C/c2ccccn2)c1)c1ccc(-n2cncn2)c([N+](=O)[O-])c1	35µM*	-3%	1%	?	-33%	-2%
CC(=O)Nc1ccc(S(=O)(=O)N/N=C/c2cccnc2)cc1	.	17%	-6%	6%	-10%	43%
CCN1CCN(c2nc3c(c(=O)[nH]c(=O)n3C)n2Cc2cccc(C)c2)CC1	.	-3%	-3%	.	.	.
CCC(=O)NC(=S)NNC(=O)c1ccc([N+](=O)[O-])cc1	?	-6%	-17%	79µM*	15%[57.1 µM]	5%
CCOC(=O)c1cnc2ccccc2c1Nc1cccc(C(=O)O)c1	?	-24%	-23%	-10%[57.1 µM]	0%	22%
O=C(N/N=C/c1ccccc1O)C1SCCCS1	62%	6%	4%	?	79µM*	47%
CCSc1nnc2c(n1)OC=Nc1ccc(Br)cc1-2	?	0%	-10%	-23%	-7%	28%
CC1=CC(c2ccccc2)n2nc(N)nc2N1 (stereo not given)	.	16%	-1%	-12%	.	43%
COC(=O)CSc1nnc(NC(=O)c2ccc3c(c2)OCO3)s1	32µM*	-5%	-1%	-6%	-6%	52%
Cc1ccc(CN(C)C(=O)COC(=O)CSc2ccc([N+](=O)[O-])cc2)cc1	?	-19%	13µM*	-34%	-24%	?
CN(C)c1ccc(CNC(=O)CN2C(=O)c3cccnc3Oc3ccc(Cl)cc32)cc1	?	-22%	.	-12%	-11%	14%
CN(C)CCCOc1cccc(Oc2ccccc2)c1	14µM*	?	-3%	56µM*	?	?
CCOC(=O)c1cc(CNC(=O)c2c(C)oc3c2CCCC3)c(C)o1	50µM*	-1%	-21%	-30%	?	-9%
COCCC1(C(=O)O)CCCN(CC(=O)NCCc2ccccc2)C1 (stereo not given)	.	-1%	.	.	.	.
COc1ccc(-n2c(=S)[nH]c3cc(C(=O)Nc4ccccc4OC)ccc3c2=O)c(OC)c1	43%	?	-15%	-25%	-8%	-1%
